# Screening results: PubChem, several laboratories
# KKLEB cytotox: cytotoxicity in KKLEB CF airway cells, primary screen, cytotoxicity control for CF NF-kB inhibitor project, cell-based, uHTS, fluorescence assay plates; KKLEB CF airway cells viability, ATPlite luminescence, overnight; stronger effect = lower value; cells stimulated with P. aeruginosa culture filtrate; activity change (cytotoxicity), % at 5 µM; hit rate 0.36% among 360,000;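 active = corrected activity change at or below -50% at 5 µM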
# MITF TRPM1 inh: inhibitors of MITF-dependent TRPM1 promoter reporter, primary screen, cell-based, SK-MEL-5, single point, luciferase; hit rate 0.83% among 330,000; SK-MEL-5 TRPM1 promoter luciferase, 24 h; inhibition, % at 12.5 µM;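 active = mean inhibition across replicates of 60% or more, whatever share of single replicates reaches that level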
# HIF-2a block: HIF-2a reporter inhibitors, primary screen, luminescence, 786-0 RCC cells | 786-0 RCC cells HIF-2a reporter, luciferase luminescence, overnight | inhibition, % at 18.8 µM | hit rate 0.72% among 360,000 | AID 624352, 2012;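 active = inhibition of the luminescence signal of 40% or more relative to plate controls, in a single-dose primary screen at 18.75 µM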
# CF NFkB block: inhibitors of PAF-induced NF-kB signaling, primary screen, cell-based, GFP fluorescence, uHTS. KKLEB NF-kB-GFP reporter, GFP fluorescence overnight. inhibition, % at 5 µM. hit rate 0.86% among 360,000;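 active = at least 50% inhibition at 5 µM, scaled per plate between neutral and stimulator controls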;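 also: PAF is a Pseudomonas aeruginosa culture filtrate used as stimulus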
# Peg3 promoter: Peg3 promoter-driven luciferase inhibitors, primary screen, cell-based, HeLa, luciferase luminescence | hit rate 1.7% among 360,000 | inhibition, % at 20 µM | HeLa PEG-Prom luciferase reporter, overnight;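 active = inhibition of at least 50% at 20 µM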
# ABHD5 PLIN5 PPI: ABHD5-PLIN5 interaction inhibitors, primary screen, cell lysate, split luciferase complementation, luminescence; Perilipin-5 (Homo sapiens) + 1-acylglycerol-3-phosphate O-acyltransferase ABHD5 (Homo …; Split G. princeps luciferase complementation, 4 h; inhibition, % at 4 µM; hit rate 0.78% among 360,000;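 active = inhibition above the mean inhibition across every tested compound plus 3 SD, cut at about 22% in these data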
# CF NFkB inh conf: inhibitors of PAF-induced NF-kB signaling, retest, confirmation, cell-based, GFP fluorescence, single concentration; shares compounds with CF NFkB block; KKLEB CF airway cells, overnight; inhibition, % at 5 µM; hit rate 64% among 1,300; AID 602472, 2012; in the data active = inhibition above about 40%;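 also: stimulus PAF is a Pseudomonas aeruginosa filtrate and not platelet activating factor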
# ABHD5-PLIN5 conf: ABHD5-PLIN5 interaction inhibitors, confirmation, biochemical, luminescence. shares compounds with ABHD5 PLIN5 PPI. inhibition, % at 4 µM. hit rate 67% among 2,200; in the data active = inhibition above about 23%
# HNF4 counter: HNF4 dimerization inhibitors, counter-screen for ABHD5-PLIN5 interaction inhibitor project, biochemical, split-luciferase complementation, luminescence. shares compounds with ABHD5 PLIN5 PPI. hit rate 77% among 2,200. inhibition, % at 4 µM;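 active = mean inhibition across replicate wells exceeding the computed hit threshold, cut at about 13% in these data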;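 also: light from luciferase halves that rejoin when HNF4 fusion proteins dimerize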
# Target sequence (P41235 whole entry, looked up, the tested form may be a part): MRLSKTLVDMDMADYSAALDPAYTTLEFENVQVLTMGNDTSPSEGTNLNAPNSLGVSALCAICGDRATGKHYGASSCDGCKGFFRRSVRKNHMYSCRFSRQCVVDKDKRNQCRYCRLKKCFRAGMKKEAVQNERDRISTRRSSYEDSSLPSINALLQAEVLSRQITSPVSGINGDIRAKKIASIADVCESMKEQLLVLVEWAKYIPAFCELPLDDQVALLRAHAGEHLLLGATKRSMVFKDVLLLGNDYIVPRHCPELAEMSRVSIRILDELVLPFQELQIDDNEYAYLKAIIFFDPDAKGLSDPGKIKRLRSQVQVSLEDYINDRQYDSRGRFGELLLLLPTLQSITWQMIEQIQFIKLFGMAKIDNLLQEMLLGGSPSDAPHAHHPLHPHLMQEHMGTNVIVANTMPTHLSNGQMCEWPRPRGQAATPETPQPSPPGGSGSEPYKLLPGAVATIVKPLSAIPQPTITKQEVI
# Mdm2 MdmX conf: retested Mdm2-MdmX interaction blockers, confirmation, cell-based, luminescence, single concentration, set 2. SaOS-2 split-luciferase Mdm2/MdmX complementation. inhibition, % at 8 µM. shares compounds with HIF-2a block. AID 504601, 2011. hit rate 99% among 740;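 active = mean inhibition of the luminescence signal across two replicates at or above 26 percent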
# HIF-2a inh conf: HIF-2a reporter inhibitor retest, confirmation, luminescence, 786-0 RCC cells; HIF-2a luciferase reporter luminescence, overnight; shares compounds with HIF-2a block; inhibition, % at 18.8 µM; hit rate 56% among 1,800;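 active = mean inhibition across four replicates of at least 40 percent at the single tested concentration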
# HIF-1a cs: HIF-1a luciferase reporter signal reduction – MiaPaCa-2 cells, single concentration, counter-screen for HIF-2a inhibitor project, confirmation | MiaPaCa-2 HIF-1a luciferase reporter, desferoxamine, overnight | hit rate 72% among 1,800 | AID 651589, 2012 | inhibition, % at 18.8 µM | shares compounds with HIF-2a block;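 active = mean inhibition of the reporter signal across four replicates at the single tested dose of 50% or more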
# Numbers stand for hits; i = inactive; nt = no result given. Only some compounds are listed: those with a hit (about 3% of all), similar ones and a draw of the others.
SMILES,KKLEB cytotox,MITF TRPM1 inh,HIF-2a block,CF NFkB block,Peg3 promoter,ABHD5 PLIN5 PPI,ABHD5-PLIN5 conf,HNF4 counter,others
COc1cc(C(=O)OCC(=O)c2c(N)n(C)c(=O)n(C)c2=O)ccc1OCCC(C)C,i,i,i,i,i,i,nt,nt,
O=C(NCCc1ccccc1)C(c1cccs1)N(C(=O)c1csnn1)C1CC1 (stereo not given),i,i,i,i,i,i,nt,nt,
Cc1cc(C)c2c(c1)c1nnc(SCCN3CCCCC3)nc1n2C,i,i,i,i,i,i,nt,nt,
Cc1cc(C)cc(NS(=O)(=O)c2ccc(-c3cnc(C4CC4)o3)cc2)c1,i,i,40,64,i,i,nt,nt,CF NFkB inh conf=82;HIF-2a inh conf=i;HIF-1a cs=60
O=C(CC[C@H]1O[C@@H](n2ccc(=O)[nH]c2=O)[C@H](O)[C@@H]1O)N1CCN(Cc2cccc3ccccc23)CC1,i,nt,i,i,i,i,nt,nt,
COc1ccc(NC(=O)CSc2nc(C)c3c(c2C#N)CCCC3)cc1,i,i,i,i,i,i,nt,nt,
CCN1C(=O)[C@@H]2[C@@H](c3ccc(-c4ccc(F)cc4)cc3)N3CCCC[C@@]3(C(=O)OC)[C@@H]2C1=O,i,i,i,i,i,i,nt,nt,
COc1ccc(CC(N)c2csc(NC(=O)c3ccc(F)cc3)n2)cc1 (stereo not given),i,nt,i,i,i,i,nt,nt,
CSCCC(NC(=O)c1ccccc1)C(=O)OCC(=O)Nc1ccc(C)c(Cl)c1 (stereo not given),i,i,i,i,i,i,nt,nt,
Cc1ccc(NC(=O)Cn2ncc(Cl)c(Cl)c2=O)cc1S(=O)(=O)N1CCCCC1,i,97,94,86,107,i,nt,nt,CF NFkB inh conf=i;Mdm2 MdmX conf=103;HIF-2a inh conf=57;HIF-1a cs=103
COc1ccc(CNC(=O)COC(=O)c2ccc(S(=O)(=O)N3CCCCC3)cc2)cc1,i,i,i,i,i,i,nt,nt,
CC(C)CN=C(NS(=O)(=O)c1ccccc1)C(Cl)(Cl)Cl,i,86,92,88,99,i,nt,nt,CF NFkB inh conf=93;HIF-2a inh conf=93;HIF-1a cs=105
O=C(COC(=O)c1ccc(Br)o1)c1ccc(S(=O)(=O)N2CCCCC2)cc1,i,i,i,i,i,i,nt,nt,
COc1ccc(CN(C(=O)CSc2nnc(-c3ccc(F)cc3)o2)c2ccc(F)cc2)cc1,i,i,i,i,i,i,nt,nt,
O=c1c(Cl)c(Cl)cnn1Cc1nnc(-c2ccccc2Br)o1,i,95,96,84,106,i,nt,nt,CF NFkB inh conf=45;Mdm2 MdmX conf=101;HIF-2a inh conf=73;HIF-1a cs=106
COc1ccc2cc3c(N)nn(C(=O)c4ccc(Cl)c([N+](=O)[O-])c4)c3nc2c1,i,i,i,65,i,i,nt,nt,CF NFkB inh conf=i;Mdm2 MdmX conf=96
O=C(NCc1ccco1)c1nc2c(nnn2Cc2ccccc2Cl)c(=O)[nH]1,i,72,45,90,94,i,nt,nt,CF NFkB inh conf=100;HIF-2a inh conf=57;HIF-1a cs=106
CN1C2C=CC(=O)C1C1C(=O)N(c3ccccc3)C(=O)C12 (stereo not given),i,nt,i,61.5,i,43.5,42.2,44.3,CF NFkB inh conf=i
COc1ccc2cc3c(N)nn(C(=O)c4ccccc4[N+](=O)[O-])c3nc2c1,i,i,i,71,i,i,nt,nt,CF NFkB inh conf=93;Mdm2 MdmX conf=93
Cc1occc1C(=O)Nc1cccc(Cl)c1Cl,i,i,i,i,i,i,nt,nt,
COc1ccc(CN(C(=O)CSc2nnc(-c3c[nH]c4ccccc34)o2)c2ccc(F)cc2)cc1OC,i,i,i,62.9,107.0,i,nt,nt,CF NFkB inh conf=67.8
CC(C)Oc1ccc(C(=O)NC2CCCCC2)cc1,i,i,i,i,i,i,nt,nt,
c1nc(NCc2ccc3c(c2)OCO3)c2cc(-c3ccoc3)ccc2n1,i,i,i,82,i,i,nt,nt,CF NFkB inh conf=92;Mdm2 MdmX conf=88
O=[N+]([O-])/C=C/c1cn(Cc2ccccc2)c2ccccc12,i,i,43,i,55,31,101,99,HIF-2a inh conf=71;HIF-1a cs=105
O=C(c1ccccc1)N1N=C(C(F)(F)F)CC1(O)c1ccc(F)cc1 (stereo not given),i,i,i,i,i,i,nt,nt,
SMILES,KKLEB cytotox,MITF TRPM1 inh,HIF-2a block,CF NFkB block,Peg3 promoter,ABHD5 PLIN5 PPI,ABHD5-PLIN5 conf,HNF4 counter,others
CCCc1nnc(NC(=O)c2nc(S(=O)(=O)Cc3ccc(C)cc3)ncc2Cl)s1,i,69.2,i,90.5,102.8,44.0,76.9,52.6,CF NFkB inh conf=91.2
Cc1nn(-c2ccccc2)c2nc(-c3ccncc3)cc(C(=O)NCc3ccco3)c12,i,i,i,i,i,24,i,26,
O=C(NCc1ccccc1)C12CC3CC(CC(Br)(C3)C1)C2,i,i,i,i,i,i,nt,nt,
O=C1NC[C@H](Cc2ccccc2)N(C[C@H]2CCCN2C[C@H](Cc2ccccc2)N2C[C@H](Cc3ccccc3)N(CC3CCCCCC3)C(=O)C2=O)C1=O,i,i,80,56,54,i,nt,nt,CF NFkB inh conf=i;HIF-2a inh conf=i;HIF-1a cs=105
Cc1nc(C(F)(F)F)ccc1C(=O)N1CCC1(C)C(=O)NS(=O)(=O)c1c(C)noc1C (stereo not given),i,nt,i,i,i,i,nt,nt,
CC(=O)OC1CCC2(C)C(CCC3C4CC=C(C(C)=O)C4(C)OC(=O)CC32)C1 (stereo not given),i,nt,66,96,111,61,88,93,CF NFkB inh conf=101;HIF-2a inh conf=62;HIF-1a cs=105
CN1CCN(c2ncnc3scc(-c4ccccc4Cl)c23)CC1,i,i,i,71,i,i,nt,nt,CF NFkB inh conf=74
C=CCn1c(=O)/c(=C/c2ccc(O)cc2)s/c1=C(/C#N)c1nnc2n1CCCCC2,i,i,i,i,i,i,nt,nt,
CN(C(=O)COC(=O)/C=C/c1ccc(C(F)(F)F)cc1)c1c(N)n(Cc2ccccc2)c(=O)[nH]c1=O,i,i,i,i,i,i,nt,nt,
O=C(Cn1ncc(Cl)c(Cl)c1=O)NC1CCCCC1,i,96,86,68,100,i,nt,nt,CF NFkB inh conf=i;Mdm2 MdmX conf=103;HIF-2a inh conf=i;HIF-1a cs=102
CCCCC(=O)N(C)c1c(C)nc2ccc(C(=O)N(C)Cc3ccco3)cn12,i,nt,i,i,i,i,nt,nt,
